According to PubChem BioAssay:

Assay: HepG2 liver cancer cell viability effects, profiling panel, resazurin fluorescence, 24 h, PK04 Diversity Set (AID 1172); note: test concentration not given here
Conditions: higher = more signal
CCCNC(=O)[C@@]1(Sc2ccc(C)cc2)CC(=O)N(Cc2ccccc2Cl)[C@@H]1c1ccc(CO)cc1I showed a z-score of 0.766.
C=CCN1Cc2ccccc2[C@H]2OC(c3ccc(OCCCO)cc3)=N[C@@]2(CCS(=O)(=O)c2ccccc2)C1=O gave a z-score of -0.439.
Work on [N-]=[N+]=Nc1ccccc1C[C@]1(C(=O)N2CCOCC2)N=C(c2ccc(OCCCO)cc2)O[C@H]1c1ccccc1N=[N+]=[N-] yielded a z-score of -1.37.
With C[C@]1(C(=O)O)c2ccccc2C(=O)N(Cc2cc(F)cc(C(F)(F)F)c2)[C@H]1c1ccc(CO)cc1 the z-score was 0.646.
CC(C)c1nc2cc(Br)ccc2c(=O)o1 gave a z-score of 0.693.
Compound CN(C)CCCC[C@@H]1NC(=O)[C@H]2C[C@@H](C(=O)O)[C@@H](c3ccc(O)cc3)N2C1=O has a z-score of -0.401.
For CN1C(=O)C2C(C3CC3)C=C3CN(Cc4cccc(Cl)c4)[C@@H]([C@@H](O)Cc4ccccc4)C3C2C1=O (some centres undefined), the z-score was 0.313.
C=CCC(OC(C)=O)[C@@H]1[C@@H](N(Cc2ccc(-c3cccc(C(F)(F)F)c3)o2)C(=O)c2ccc(-c3ccccc3)cc2)c2cc(OCCCO)ccc2N1C(=O)c1ccc2ccccc2c1 (some centres undefined) gave a z-score of 0.393.
CCCCC(O)C1C=CC2C(=O)N(c3ccccc3)C(=O)C2N1Nc1ccc(C#N)cc1 (centres undefined) showed a z-score of -0.438.
Work on NC(=O)N1C(=O)C2C(C1=O)C1C=C(CCCO)C2C(c2ccc(CN3CCCC3)cc2)N1Cc1sc2ccccc2c1Cl (centres undefined) yielded a z-score of -0.968.
In the case of CC(C)=CCCC(C)=CC(O)C1C=CC2C(=O)NC(=O)C2N1Nc1ccccn1 (centres undefined), the z-score is reported as -1.33.
In the case of Cc1ccc(S[C@]2(C(=O)NCCCN(C)C)CC(=O)N(C3Cc4ccccc4C3)[C@@H]2c2ccc(CO)cc2I)cc1, the z-score is reported as -0.595.
COc1ccc(C#Cc2ccc3c(c2)[C@]2(C(=O)N3)[C@H](C(=O)O)[C@H]3C(=O)O[C@H](c4ccccc4)[C@H](c4ccccc4)N3[C@@H]2c2ccccc2OCCO)cc1 showed a z-score of -0.638.
With COc1ccc(CCNC(=O)[C@@H]2c3ccccc3C(=O)N(Cc3ccccc3OC)[C@H]2c2ccc(CO)cc2)cc1 the z-score was 0.851.
C=CCC(OC(C)=O)[C@@H]1[C@@H](N(Cc2cccc3ccccc23)C(=O)Cc2ccc(OC)cc2)c2cc(OCCCO)ccc2N1C(=O)Cc1ccc2ccccc2c1 (some centres undefined) gave a z-score of 0.687.
With CC(C)(C)OC(=O)CC[C@@]1(C(=O)NCCN2CCOCC2)N=C(c2ccc(OCCCO)cc2)O[C@@H]1c1ccccc1CN=[N+]=[N-] the z-score was 0.535.
With CC(C)NC(=O)[C@@]1(C)c2ccccc2C(=O)N(Cc2ccccc2)[C@H]1c1ccc(CO)cc1 the z-score was 0.107.
In the case of CN(C)c1ccc(C(O)C2C=CC3C(=O)N(Cc4ccccc4)C(=O)C3N2n2cnnc2)cc1 (centres undefined), the z-score is reported as -0.659.
COc1ccc(C(=O)Nc2ccc(CN3C(=O)[C@@]4(O[C@@H](CCn5cc(CCO)nn5)[C@H]([Si](C)(C)c5ccc(OC)cc5)[C@H]4C)c4ccccc43)cc2)cc1 gave a z-score of -3.26.
CC(C)C[C@H]1NC(=O)C([C@@H](C)OCc2ccccc2)NC(=O)[C@@]23C(=O)N[C@@H](Cc4ccccc4)C2[C@H](C)[C@@]2(C)O[C@H]2C3/C=C/C/C=C\CNC1=O (some centres undefined) gave a z-score of -0.662.
For COc1ccc([Si](C)(C)[C@@H]2[C@@H](CC(=O)N3CCC[C@H]3CO)O[C@]3(C(=O)N(Cc4cccc(N5CCCCC5=O)c4)c4ccccc43)[C@H]2C)cc1, the z-score was -1.26.
Work on CO[C@H]1O[C@H](CO)[C@@H](OC(=O)Nc2ccccc2-c2ccccc2)[C@H](OC(=O)Nc2ccccc2)[C@H]1OC(=O)Nc1ccccc1 yielded a z-score of -1.68.
CCCCC(O)C1C=CC2C(=O)N(c3ccccc3)C(=O)C2N1Nc1ccc([N+](=O)[O-])cc1 (centres undefined) gave a z-score of 0.172.
With C=CCNC(=O)[C@@H]1[C@H]2C(=O)O[C@H](c3ccccc3)[C@H](c3ccccc3)N2[C@H](c2ccc(OCCO)cc2)[C@@]12C(=O)Nc1ccc(C#CC3(O)CCCCCC3)cc12 the z-score was -1.01.
Work on CN1C(=O)C2C(C1=O)C1C=C(c3ccc(CO)cc3)C2C(C2CC2)N1C (centres undefined) yielded a z-score of -0.849.
Work on COC(=O)[C@@]1(Cc2ccc(F)cc2)[C@H]2c3cc(C(=O)N4CCCC4)n(Cc4ccccn4)c3C[C@H]2CN1C(=O)c1ccccc1 yielded a z-score of -1.52.
NC(=O)N1C(=O)C2C(C1=O)C1C=C(CCCO)C2C(c2ccc(CN3CCCC3)cc2)N1Cc1cc2c(cc1Br)OCO2 (centres undefined) showed a z-score of -0.766.
Work on CCCCN1CC=CC23O[C@@H]4/C=C\CCCOC(=O)C4[C@H]2C(=O)N(C(CO)C(C)C)[C@@H]3C1=O (some centres undefined) yielded a z-score of -0.101.
Work on O=C1O[C@H](c2ccccc2)[C@H](c2ccccc2)N2[C@H]1[C@@H](C(=O)N1CCN(c3ncccn3)CC1)[C@]1(C(=O)Nc3ccc(C#CCCO)cc31)[C@H]2c1ccc(O)cc1 yielded a z-score of 0.0071.
